Assay outcomes deposited in PubChem BioAssay by The Scripps Research Institute Molecular Screening Center.
GPR151 ag: activators of human GPR151, primary screen, cell-based, PathHunter beta-arrestin, luminescence; G-protein coupled receptor 151 (Homo sapiens), Q8TDV0; PathHunter beta-arrestin GPR151 cells; activation, % at 11.2 µM; 650,000 compounds, 1% hits; AID 1508602, 2020; in the data active means activation above about 4.9%
MITF inh: MITF inhibitors, primary screen, biochemical, AlphaScreen, human; 650,000 compounds, 0.91% hits; AlphaScreen MITF homodimerization, bead proximity signal; inhibition, % at 2.6 µM; AID 1259374, 2018; in the data active means inhibition above about 50%
FBW7 activator: FBW7 E3 ligase activators, primary screen, biochemical, AlphaScreen, human; 650,000 compounds, 0.13% hits; F-box/WD repeat-containing protein 7 (Homo sapiens), Q969H0; normalized activity (activation), % at 26.1 µM; AlphaScreen FBW7–phospho-cyclin E peptide binding, activator screen; in the data active means normalized activity above about 1.9%;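 further: purified mutant Fbw7 with reduced substrate affinity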
TEAD-YAP block: TEAD-YAP interaction inhibition, primary screen, TEAD-YAP interaction inhibitor project, luminescence, HEK-TIYL cells. TEAD-Gal4/YAP UAS-luciferase luminescence. inhibition, % at 9.12 µM. 640,000 compounds, 1.4% hits; in the data active means inhibition above about 32%
A number is an active result; n = inactive. An excerpt weighted towards active compounds, which were near 3.5% of everything screened.

SMILES	GPR151 ag	MITF inh	FBW7 activator	TEAD-YAP block
CN(C)c1ccc(Nc2nc(-c3cccs3)cs2)cc1	n	n	n	69.8
C=CCn1c(Cl)c(/C=N/NC(=O)OCC)s/c1=N\S(=O)(=O)c1cccs1	n	n	n	45.2
COc1cccc(/C=N/Nc2ccc(C(=O)O)cc2)c1O	n	n	n	83.7
CC(NC(=O)C1CCN(Cc2ccccc2O)CC1)c1ccccc1 (configuration not stated)	n	n	n	n
COc1ccc2c(c1)c1c3n2CCN(Cc2ccccc2)C3=[N+](C)CC1	n	n	n	42
CC(C)CC(c1nnnn1C1CCCCC1)N1CCN(C(=O)c2ccco2)CC1 (configuration not stated)	n	n	n	n
CN(C)CCCN1C(=O)C(=O)/C(=C(\O)c2ccc(Cl)cc2)C1c1ccccc1 (configuration not stated)	n	n	n	n
COc1ccc(-n2nc(C(=O)NCC(=O)Nc3ccc(F)cc3)c3ccccc3c2=O)cc1OC	n	n	n	n
O=C(Nc1ncc([N+](=O)[O-])s1)c1ccc(Cl)cc1Cl	n	n	n	64.3
O=C(Nc1ccccc1C(F)(F)F)c1ccc(CN2CCN(c3ccccc3)CC2)cc1	n	n	n	47
CC1CCC(C(C)C)C(OC(=O)CSc2nnnn2C)C1 (configuration not stated)	n	n	n	n
CCOc1ccc(NC(=O)N2CCCN(Cc3ccccc3Cl)C2)cc1	n	n	n	n
COC(=O)c1c(C(=O)c2ccc(F)cc2)[nH]c2ccccc12	n	n	n	50
CCCOc1ccc(S(=O)(=O)NCc2cccnc2)cc1	n	n	n	n
CCc1ccc(N2C(=O)NC(=O)/C(=C/c3ccc([N+](=O)[O-])o3)C2=O)cc1	n	n	n	n
O=C(CSCC(=O)Nc1cccc(C(F)(F)F)c1)Nc1cccc(C(F)(F)F)c1	n	n	n	n
COc1ccc(NC(=O)CN(c2cc([N+](=O)[O-])ccc2OC)S(C)(=O)=O)cc1OC	n	n	n	n
COc1cccc(CN2CCN(C(=O)c3cccc(Cl)c3)CC2)c1OC	n	n	n	n
COc1cccc2sc(Nc3nnc(-c4ccccc4Cl)o3)nc12	n	n	n	46
CCOC(=O)c1ccc(S(=O)(=O)NNC(=S)Nc2ccccc2)cc1	n	n	n	n
COc1cccc(/C=N/NC(=O)CSc2cc(C)nc3ccc(C)cc23)c1O	n	n	n	43.6
O=C1C=CC2=C3c4cc(O)c(O)cc4C[C@@]3(O)COC2=C1	n	88	n	n
O=C(CSc1ccsc1[N+](=O)[O-])Nc1cc(F)ccc1F	n	n	n	32
COc1cccc(C2/C(=C(/O)c3ccc(F)cc3)C(=O)C(=O)N2CCCCCC(=O)O)c1 (configuration not stated)	n	n	n	n
Cc1ccc(Nc2nc(N3CCOCC3)c3ccccc3n2)cc1Cl	n	n	n	n
SMILES	GPR151 ag	MITF inh	FBW7 activator	TEAD-YAP block
Cc1ccc2nc(-c3cc4ccccc4oc3=N)[nH]c2c1	n	n	n	93.3
CN(Cc1ccccc1)c1ccnc2c(-c3cccc(C(=O)O)c3)cnn12	n	n	n	89.1
O=C(NC1CCN(Cc2ccccc2)CC1)c1csc(-c2ccccc2)n1	n	n	n	n
COc1ccc(/C=C2\Oc3cc(OC(C)=O)ccc3C2=O)cc1	n	n	n	51
O=C(Cn1cnc2scc(-c3ccc4ccccc4c3)c2c1=O)NCc1ccccc1	n	n	n	37
COc1cc(C(=O)NN=C2CCCCCC2)cc(OC)c1OC	n	n	n	60
COc1ccc(C(=O)COc2ccccc2N2C(=O)C3C4CCC(C4)C3C2=O)cc1 (configuration not stated)	n	n	n	n
Cn1nc(C(C)(C)C)cc1C(=O)NCc1ccc2c(c1)CCO2	n	n	n	42.4
C=CCNC(=O)/C(C#N)=C/c1c(Oc2ccccc2C)nc2ccccn2c1=O	n	n	n	32
CCc1ccc(C(=O)N/N=C/c2cc(Br)c(O)c(Br)c2O)nc1	n	67	n	72
COCCOC(=O)c1[nH]c2c(c1C)C(=O)CC(c1ccc(Cl)cc1)C2 (configuration not stated)	n	n	n	n
Clc1nc(NCc2ccco2)nc(Nc2ccc(I)cc2)n1	n	n	n	n
CC(=O)/C=C/n1c(=S)oc2ccccc21	n	n	n	57.1
